Screens deposited in PubChem BioAssay by National Center for Advancing Translational Sciences (NCATS).
D1 PAM: Potentiators of Human D1 Dopamine Receptor: qHTS; actives 0.036% (n = 360,000); potentiation, % at 10 µM; HEK293 TREx D1 cells, calcium flux, dopamine EC20 potentiation; D(1A) dopamine receptor (Homo sapiens), P21728; in the data active = potentiation above about 30%
Target sequence (P21728 whole entry, looked up): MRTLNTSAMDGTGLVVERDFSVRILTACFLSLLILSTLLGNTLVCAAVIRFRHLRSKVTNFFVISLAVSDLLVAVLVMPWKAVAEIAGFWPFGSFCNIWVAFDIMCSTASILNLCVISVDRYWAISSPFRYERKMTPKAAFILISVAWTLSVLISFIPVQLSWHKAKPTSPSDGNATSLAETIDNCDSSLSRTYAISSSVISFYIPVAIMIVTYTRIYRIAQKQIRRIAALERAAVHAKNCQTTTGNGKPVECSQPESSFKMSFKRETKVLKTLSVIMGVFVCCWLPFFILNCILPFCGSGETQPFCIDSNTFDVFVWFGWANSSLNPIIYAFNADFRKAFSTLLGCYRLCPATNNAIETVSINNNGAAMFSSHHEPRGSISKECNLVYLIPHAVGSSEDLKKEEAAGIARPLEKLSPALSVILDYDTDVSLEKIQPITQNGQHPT
D1 antagonist: Antagonist of Human D 1 Dopamine Receptor: qHTS. D(1A) dopamine receptor (Homo sapiens), P21728. HEK293 TREx D1 cells, calcium flux, dopamine EC80; active compounds read low. activity change, negative = inhibition, % at 10 µM. actives 3.2% (n = 360,000); in the data active = activity change below about -30%
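Antagonism measured as reduced calcium response to an EC80 dopamine addition following 180 s compound pre-read; cells were inducible HEK293 Trex D1 plated overnight at 30 C, read kinetically at 1 cycle/sec.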
TRHR PAM: qHTS for Small Molecule Agonists and Allosteric Enhancers of Human TRH Receptor: Primary Screen for Enhancers; enhancement, % at 2 µM; TRHR cells, fluo-8 calcium fluorescence, EC20 TRH enhancement; AID 493056, 2011; Thyrotropin-releasing hormone receptor (Homo sapiens), P34981; actives 0.66% (n = 360,000); in the data active = enhancement above about 30%
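Enhancer read-out: after compound pinning and an initial kinetic agonist-mode read, an EC20 of TRH (10 nM final) was injected and fluo-8 calcium signal (Ex 480/Em 530) followed at 1 s/cycle for 100 cycles in TRHR-expressing cells.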
TRHR ag: qHTS for Small Molecule Agonists and Allosteric Enhancers of Human TRH Receptor: Primary Screen for Agonists; activation, % at 2 µM; actives 0.18% (n = 360,000); TRHR cells, calcium flux fluo-8, FDSS agonist mode
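Read-out: compound-evoked intracellular calcium rise in TRHR cells, fluo-8 dye, kinetic FDSS fluorescence at 1 s/cycle following a 10-cycle baseline. Cells cultured overnight before dye loading (30 min–1.5 h, RT).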
D1 ag: Allosteric Agonists of the Human D1 Dopamine Receptor: qHTS; D(1A) dopamine receptor (Homo sapiens), P21728; HEK293 T-REx D1 cells, calcium flux, agonist mode; AID 504660, 2011; actives 1% (n = 360,000); activation, % at 2 µM
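Tetracycline-induced HEK293 TREx D1 cells, force-coupled to calcium signalling, were dye-loaded with a no-wash calcium kit. Compound was pin-added after a 10 s baseline. Fluorescence was read kinetically at 1 cycle/s for 180 s, with calcium rises flagged as agonism.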
A number is an active result; n = inactive; x = no result given; ! = not active in a repeat. Compounds with a hit are over-represented: about 4.7% of the library has one in this group of screens. Rule as the data show it, unless noted: active = activation above about 30%; inactive = the rest.

SMILES	D1 PAM	D1 antagonist	TRHR PAM	TRHR ag	D1 ag
CCn1nnc2cc(C(=O)Nc3ccc(Cl)cc3C)ccc21	n	n	n	n	n
O=C(C1CCCN(S(=O)(=O)c2cccc3nsnc23)C1)N1CCN(c2cccc(Cl)c2)CC1 (stereo not given)	n	n	n	n	n
O=C(CSC(=S)N1CCCC1)N1CCN(S(=O)(=O)c2cccc([N+](=O)[O-])c2)CC1	n	-32.9	n	n	n
Cc1n[nH]c(C)c1CCCCOc1ccc([N+](=O)[O-])cc1	n	-39.1	n	n	n
COc1ccc(CNC(=O)C2=CC(c3ccc(OC)cc3)=NS(=O)(=O)N2C)cc1	n	n	n	n	n
COc1cc(OC)c(CN2CCc3c([nH]c4ccccc34)C2)cc1Br	n	-49	n	n	n
O=C(CCc1nc2ccccc2c(=O)[nH]1)Nc1ccc(N2CCCCC2)cc1	n	n	n	n	n
COc1ccc(OC)c(/C=C2\SC(=S)N(Cc3cccnc3)C2=O)c1	n	n	n	n	47.6
CCOC(=O)C1=C(C)NC(C)=C(C(=O)OCC)C1C(=O)OCC(=O)N(C)C	n	-60	n	n	n
COc1ccccc1C(=O)Nc1c(C(=O)N2CCN(c3ccc(F)cc3)CC2)oc2ccccc12	n	n	n	n	n
CCc1ccc(NC(=O)CSc2nc(=O)n(Cc3cccnc3)c3c2CCC3)cc1	n	x	n	n	n
Cc1cc(C)n2cc(CSCC(=O)O)nc2n1	n	-35	n	n	n
C=CCC1NS(=O)(=O)OC2CCCC12 (stereo not given)	n	n	37	n	n
CCc1ccc(NCc2cc3cc4c(cc3n(CC(=O)Nc3cccc(OC)c3)c2=O)OCO4)cc1	n	n	n	n	56.3
O=C(O)CSCC(=O)N(c1ccccc1)c1ccccc1	n	n	n	n	n
CCN(CC(=O)Nc1c(F)cccc1F)C(=O)Cn1[nH]c(=O)c2ccccc2c1=O	n	-50	n	n	n
COc1ccc(CNc2n[nH]c(-c3ccco3)n2)cc1OC	n	n	n	n	n
Cc1ccc(OC(C)C(=O)Nc2ccncc2)cc1C (stereo not given)	n	-32	n	n	n
COc1cc(OC)c(OC)cc1/C=C/c1cc(C(=O)O)c2ccccc2n1	n	n	n	n	n
Cc1cc(C)c(NS(=O)(=O)c2ccc(-c3cnc(C4CC4)o3)cc2)c(C)c1	n	n	n	n	n
Cc1cccc(CCNC(=O)CN(c2ccc(C(C)C)cc2)S(=O)(=O)c2c(C)nn(C)c2C)c1	n	n	n	n	n
CNc1c(NC(=O)C2CCC(C)CC2)c(=O)oc2ccccc12 (stereo not given)	n	n	n	n	n
Fc1ccc(-c2noc3ncnc(Nc4ccc(F)cc4F)c23)cc1	n	n	n	n	n
O=Cc1c(NCc2ccc(Cl)cc2)c2ccccc2[nH]c1=O	n	-37	n	n	n
Cc1ccc(S(C)(=O)=O)cc1C(=O)N1CC(C(N)=O)Oc2ccccc21 (stereo not given)	n	n	n	n	n
SMILES	D1 PAM	D1 antagonist	TRHR PAM	TRHR ag	D1 ag
Cc1ccc(NC(=O)C2CC(=O)N/C(=N/N=C/c3ccco3)S2)cc1C (stereo not given)	n	-82.6	n	n	n
Cc1cc(C)nc(/N=C(\N)Nc2ccc(OCCC(C)C)cc2)n1	n	-45	n	n	86
COc1ccc(-c2noc(-c3ccc(NCC4CCCO4)c([N+](=O)[O-])c3)n2)cc1 (stereo not given)	n	-58	n	n	n
Cc1cccc(C(=O)Nc2ccc(C(=O)OCc3cc(=O)n4c(C)csc4n3)cc2)c1	n	n	n	n	n
COc1cc2c(cc1OC)n(Cc1cccc(C(F)(F)F)c1)c(=O)n1nc(-c3ccccc3)nc21	n	n	n	n	n
COC(=O)C(C(=O)OC)C(C(=O)OC)C(C(=O)OC)C(=O)OC	n	n	n	n	n
CCN1CCN(C(C(=O)NC2CCCC2)c2ccc(Cl)cc2)CC1 (stereo not given)	n	-37.5	n	n	n
O=C(NNC(=O)C12CC3CC(CC(C3)C1)C2)c1csc(N2CCOCC2)n1	n	n	n	n	n
CCN1CCN(CCCOc2ccc(-c3ccccc3)cc2)CC1	n	-34	n	n	50
COc1cccc(-c2cc(C(F)(F)F)c3c(N)c(C#N)sc3n2)c1	n	n	n	n	34.3
CCCSCCCNC(=O)c1sc2nc(C)cc(C)c2c1-n1cccc1	n	n	n	n	n
O=C(NCCNc1ccc([N+](=O)[O-])cc1C(F)(F)F)c1ccccc1	n	-31.2	n	n	n
Cc1ccc(NC(=O)CN(C)C(=O)C(Sc2ccccc2)c2ccccc2)cc1 (stereo not given)	x	n	n	n	n
Cc1ccc2cc(CCNC(=O)c3cccs3)c(=O)[nH]c2c1	n	n	n	n	n
O=C(CSc1nc(-c2ccccc2)c(-c2ccccc2)o1)Nc1nnc(-c2ccccc2)s1	n	n	50.1	n	n
CC(=O)CC(=O)Nc1cccc2c1CCCC2	n	n	n	n	n
CCn1cc(C(=O)OCC(=O)N(C)C2CCS(=O)(=O)C2)c(=O)c2ccc(C)nc21 (stereo not given)	n	n	31.1	n	n
COc1ccc(OC)c(C(=O)COC(=O)COc2ccccc2F)c1	n	n	n	n	n
CC1CCN(S(=O)(=O)c2cccc(S(=O)(=O)N3CCOCC3)c2)CC1	n	n	n	n	n
N#Cc1cccc(CN2CCC(=O)N([C@H](CO)Cc3ccccc3)CC2)c1	n	-45	n	n	n
Cc1onc(-c2c(F)cccc2Cl)c1C(=O)c1ccc(F)cc1	n	-55.3	n	n	n
COc1ccc2c(c1)O[C@@H](c1cccc(C(F)(F)F)c1)[C@H](OC(=O)N[C@H]1CCCc3ccccc31)C2=O	n	n	n	n	n
CCOc1ccc(-n2nc3c(=O)[nH]nc(C)c3c2C)cc1	n	-60	n	n	n
COc1ccc(C)cc1N(CC(=O)N1CCCCCC1)S(=O)(=O)c1ccccc1	n	n	n	n	n
Cc1cc(N2CCN(c3nc4ccccc4s3)CC2)n2ncnc2n1	n	-32	n	n	n
Cc1c(Cl)cccc1Nc1nc(N)nc(CN2CCc3ccccc3C2)n1	n	n	n	n	n
CC1CCN(CC(O)COc2ccc(F)cc2)CC1 (stereo not given)	x	-49.4	n	n	n
O=C(Nc1cccc(F)c1)Nc1ccccn1	n	-37	n	n	n
Cc1cccc(N2CCN(C(=O)CCC(=O)NNc3nc4ccccc4c4nc(C)nn34)CC2C)c1 (stereo not given)	n	n	n	n	n
